{
  "source": "PubChem BioAssay (NCATS)",
  "note": "The list shows a part of the results. Records with an inconclusive call do not appear. A number with no mark means an inactive call. Activity calls are given as the source filed them. Calls come from the whole dose curve; as a rule, active = well fitted inhibition curve with a large enough effect; inconclusive = small, poorly fitted or top-dose-only effect; inactive = flat fitted curve, though single readings scatter. % is set by controls: 0 for no effect and ±100 for the full control effect; potency is the fitted concentration of half-maximal effect.",
  "data": [
    {"assay": "qHTS Assay for Inhibitors of Fructose-1,6-bisphosphate Aldolase from Giardia Lamblia: Mammalian cellular toxicity (AID 2786);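 note: compound exposure lasted 48 h before reading; nearly all actives have a fitted effect of over 60% in size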", "conditions": "mammalian cell viability counter-screen; series mostly up to 57.5 µM; viability change, negative = toxicity: at the top concentration", "text": "NIH Chemical Genomics Center [NCGC]\nNIH Molecular Libraries Probe Production centers Network [MLPCN]\nAssay Provider: Osnat Herzberg, University of Maryland\nThe objective of this project is to obtain compounds that inhibit Giardia lamblia growth. G. lamblia is a human pathogen which afflicts impoverished nations; it is the most common cause of outbreaks of diarrhea in the United States. During the course of our study of potential drug targets in Giardia, we have identified the Class II (Zn2+ functions in electrophilic catalysis) fructose-1,6-bisphosphate aldolase (FBPA) as an excellent candidate for drug targeting. FBPA is a key glycolytic pathway enzyme, essential for G. lamblia survival. The human FBPA belongs to the Class I aldolases, which have a different substrate binding site structure and a radically different catalytic mechanism (employing a lysine-Schiff base intermediate). Therefore, affinity-based or mechanism-based inhibitors of the Giardia FBPA are expected not to interfere with the catalytic function of the human FBPA.\nA glyceraldehyde-3-phosphate dehydrogenase/triose phosphate isomerase/NAD/arsenate coupled assay was adapted to the 1536-well HTP format for use in the primary screen. This was done by coupling it to a diaphorase/resazurin/resorufin reaction that can be monitored by fluorescence (excitation, 544 nm; emission, 590 nm). Compounds identified in this screen will be further evaluated by coupling the glycerol-3-phosphate/triose phosphate isomerase/NADH assay to a phenazine methosulfate/tetranitroblue tetrazolium color reaction. False positives due to the dehydrogenases and diaphorase inhibition will be eliminated, and selectivity assay will triage inhibitors of mammalian triose phosphate isomerase and the Class I FBPA. G. lamblia FBPA inhibitors identified by the in vitro analyses will be examined for growth inhibition of Giardia trophozoites, and for cytotoxicity in human cells.\nThis assay addresses whether hits in the primary screen are cytotoxic to mammalian cells, using Chinese hamster ovary cells as a surrogate.\n2uL/well media was dispensed per well into 1536-well white solid-bottom plates using Multidrop Combi dispenser. Subsequently, 23 nL/well compound solutions or DMSO controls were dispensed to the assay plates via a pintool workstation. The Chinese hamster ovary (CHO) cells were grown in T225 flasks to 70% confluence under a standard cell culture condition (ATCC), detached with 0.25% Trypsin/EDTA, and seeded at 250 cells/well in 5uL medium (Dulbecco's Modified Eagle Medium, 10% fetal bovine serum, 1x penicillin/streptomycin). The plates were incubated at 37 °C with 5% CO2 and 95% humidity for 48 hours, and then ATP content was measured following the addition of 4uL/well of ATPlite reagent and a 20 min incubation on a ViewLux plate reader.\nKeywords: Fructose-bisphosphate aldolase, FBPA , Giardia lamblia , Giardia, HTS, Inhibitors", "units": {"viability change, negative = toxicity": "%"}, "values": [
      {"smiles": "Oc1[nH]c2ccc(Br)cc2c1N=Nc1nn[nH]n1", "viability change, negative = toxicity": -1.69},
      {"smiles": "O=C(CSc1cccc[n+]1[O-])c1ccc(-c2ccccc2)cc1", "viability change, negative = toxicity": -27.7},
      {"smiles": "COc1ccc(OC)c(Nc2nc(-c3ccc(O)c(O)c3)cs2)c1", "viability change, negative = toxicity": -22.2},
      {"smiles": "COc1ccc(C(=O)NC(=S)N2CCCCC2c2cccnc2)cc1OC", "note": "(stereo not given)", "viability change, negative = toxicity": 1.32},
      {"smiles": "Cc1cc(C)n(-c2ccc(Cl)c(C(=O)O)n2)n1", "viability change, negative = toxicity": 7.82},
      {"smiles": "Clc1cccc(CN2COc3c(cc(Cl)c4cccnc34)C2)c1", "Potency": "20 µM (active)"},
      {"smiles": "C=CCNC(=S)/N=c1/ccccn1Cc1ccccc1", "viability change, negative = toxicity": 25.2},
      {"smiles": "COCCN(C(=S)Nc1ccccc1OC)C1CCN(C(C)C)CC1", "viability change, negative = toxicity": 1.84},
      {"smiles": "O=C1CCCN1CCCNC(=S)Nc1ccc(F)c(Cl)c1", "viability change, negative = toxicity": -9.81},
      {"smiles": "O=C(O)Cn1c(Cc2ccccc2)nc2ccccc21", "viability change, negative = toxicity": -4.21},
      {"smiles": "C=C(C)CNC(=S)N/N=C/c1ccccc1OCC(=O)O", "viability change, negative = toxicity": 21.4},
      {"smiles": "O=C(Nc1nnc(-c2ccco2)o1)c1ccc(S(=O)(=O)N2CCOCC2)cc1", "viability change, negative = toxicity": 8.14},
      {"smiles": "CCN1CCc2c(C#N)c(NCc3ccccc3)nc(NCCO)c2C1", "viability change, negative = toxicity": 16.3},
      {"smiles": "Cc1cc(C)c2c(=O)[nH]c(SCC(=O)Nc3ccc(Br)cc3)nc2n1", "viability change, negative = toxicity": -8.04},
      {"smiles": "CC1CCCN(S(=O)(=O)c2ccc(C(=O)Nc3nnc(-c4ccncc4)o3)cc2)C1", "note": "(stereo not given)", "viability change, negative = toxicity": -6.34},
      {"smiles": "O=S(=O)(c1ccc(NC(=S)NN=C(C2CC2)C2CC2)cc1)N1CCOCC1", "viability change, negative = toxicity": 1.01},
      {"smiles": "Cn1nnc(NC(=S)NC(=O)c2ccccc2)n1", "viability change, negative = toxicity": -1.08},
      {"smiles": "Cc1ccc(C(=O)Nc2nnc(C3=COCCO3)o2)cc1C", "viability change, negative = toxicity": 0.426},
      {"smiles": "Cc1cc(C)nc(N/N=C/c2ccc([N+](=O)[O-])o2)n1", "viability change, negative = toxicity": 0.383},
      {"smiles": "O=c1nc(N/N=C/c2ccco2)cn[nH]1", "viability change, negative = toxicity": 3.52},
      {"smiles": "COc1ccc(Cl)cc1C(=O)NNC(=O)c1nc2nc(C)cc(C)n2n1", "viability change, negative = toxicity": 12.3},
      {"smiles": "Cc1csc(NC(=O)CN2CCCCCC2)n1", "viability change, negative = toxicity": -7.59},
      {"smiles": "CCN(CC(=O)NC(=O)NCc1ccccc1)Cc1nc2ccccc2c(=O)[nH]1", "viability change, negative = toxicity": -3.84},
      {"smiles": "O=[N+]([O-])c1ccc2nc(-c3ccccn3)[nH]c2c1", "Potency": "25.1 µM (active)"},
      {"smiles": "CCc1ccc2c(c1)C1(NN=C(c3ccccc3)S1)C(=O)N2", "note": "(stereo not given)", "Potency": "25.1 µM (active)"},
      {"smiles": "Cc1cccc(-c2nnc(SCC(=O)O)n2Cc2ccccc2)c1", "viability change, negative = toxicity": 3.23},
      {"smiles": "COc1ccccc1CN1CCN(Cc2cc(OC)c(OC)cc2OC)CC1", "viability change, negative = toxicity": 3.82},
      {"smiles": "Cc1nc2ccc(NC(=S)N3CCC(C)CC3)cc2nc1C", "viability change, negative = toxicity": -5.49},
      {"smiles": "O=[N+]([O-])c1cc([N+](=O)[O-])c2cccnc2c1O", "viability change, negative = toxicity": 21.6},
      {"smiles": "O=C(NC(=S)Nc1ncccn1)c1ccccc1Br", "viability change, negative = toxicity": -18.1},
      {"smiles": "Cc1nc(N2CCOCC2)sc1C(=O)NN", "viability change, negative = toxicity": -2.56},
      {"smiles": "O=C(CN1C(=O)COc2ccccc21)Nc1ccc(F)cc1", "viability change, negative = toxicity": -16.3},
      {"smiles": "O=C(CN1CCN(Cc2ccccc2)CC1)Nc1ccc(F)c(F)c1", "viability change, negative = toxicity": 15.6},
      {"smiles": "CN1CCN(CCCCOc2ccccc2-c2ccccc2)CC1", "viability change, negative = toxicity": -3.92},
      {"smiles": "CSc1n[nH]c(=S)n1N", "viability change, negative = toxicity": 2.66},
      {"smiles": "COc1ccc(N=Nc2c(-c3ccc(OC)cc3)[nH]oc2=O)cc1", "viability change, negative = toxicity": -3.71},
      {"smiles": "C/C(=N\\NC(N)=S)c1cccnc1", "viability change, negative = toxicity": 3.52},
      {"smiles": "O=c1[nH]c(=S)[nH]c2[nH]c(=S)[nH]c12", "viability change, negative = toxicity": -1.2},
      {"smiles": "C=CCc1cc(C)ccc1OCCCn1ccnc1", "viability change, negative = toxicity": 19.1},
      {"smiles": "COc1ccc(CN2CCN(Cc3ccc(OC)c(OC)c3OC)CC2)cc1", "viability change, negative = toxicity": -1.43}
    ]}
  ]
}
